# According to PubChem BioAssay (NCATS):
# “And” between values parts separate entries of the source, which are not always exact repeats. Equal entries are not always repeated. Records with an inconclusive call do not appear. A call without a number means that no potency is given here. The source made the active and inactive calls. Unless noted, calls follow the shape of the dose curve; as a rule, active = well fitted curve in the direction sought with a large enough effect; inconclusive = small, poorly fitted or top-dose-only effect, or another doubt; inactive = no such curve, though single readings can be large; an effect the other way counts as inactive or inconclusive.
# Experiments:
# [1] = molecular target: Ubiquitin carboxyl-terminal hydrolase 1 (Homo sapiens) (UniProt O94782); assay: Inhibitors of USP1/UAF1: Pilot qHTS (AID 504865); also: nearly all actives have a fitted effect of over 35% in size; also: potency is read from the fitted curve at half-maximal effect;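 as to activity change, negative = inhibition: rhodamine fluorescence freed from ubiquitin-rhodamine substrate followed over time; top concentration of the series differs between compounds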
# Sequence of Ubiquitin carboxyl-terminal hydrolase 1 (Homo sapiens) (O94782 whole entry, looked up): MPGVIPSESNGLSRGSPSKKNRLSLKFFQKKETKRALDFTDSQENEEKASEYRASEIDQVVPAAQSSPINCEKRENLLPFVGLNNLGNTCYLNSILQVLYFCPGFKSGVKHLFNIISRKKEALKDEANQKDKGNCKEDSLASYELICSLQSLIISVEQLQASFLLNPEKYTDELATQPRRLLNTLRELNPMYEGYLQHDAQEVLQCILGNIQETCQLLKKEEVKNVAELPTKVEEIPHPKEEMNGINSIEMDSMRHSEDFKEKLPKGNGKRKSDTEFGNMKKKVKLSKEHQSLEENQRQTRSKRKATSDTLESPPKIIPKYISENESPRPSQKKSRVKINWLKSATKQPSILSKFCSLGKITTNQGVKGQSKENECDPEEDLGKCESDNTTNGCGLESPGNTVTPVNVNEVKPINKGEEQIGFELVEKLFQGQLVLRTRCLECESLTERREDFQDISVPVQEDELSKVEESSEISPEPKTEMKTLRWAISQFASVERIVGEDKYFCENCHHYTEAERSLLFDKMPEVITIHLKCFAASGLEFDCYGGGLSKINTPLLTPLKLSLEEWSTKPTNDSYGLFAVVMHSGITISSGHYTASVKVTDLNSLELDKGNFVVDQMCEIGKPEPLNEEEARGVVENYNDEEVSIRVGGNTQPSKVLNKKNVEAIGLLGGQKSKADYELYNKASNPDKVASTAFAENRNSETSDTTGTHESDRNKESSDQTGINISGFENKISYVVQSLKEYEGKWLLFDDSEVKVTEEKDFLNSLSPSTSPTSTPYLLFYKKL
# In short: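 Kinetic fluorescence assay: 1nM USP1/UAF1, 15 min compound preincubation, then 150nM Ub-Rho; 480/540 nm.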
# Furin (Homo sapiens) = Furin (Homo sapiens) (UniProt P09958); assay: Furin counterscreen qHTS for Zika virus inhibitors (AID 1347149);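 also: purified recombinant full-length human furin enzyme at 5 nM; fluorescence gain from furin cutting a BOC-RVRR-AMC peptide substrate over 15 min; top concentration of the series differs between compounds; nearly all actives have a fitted effect of over 70% in size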
# Sequence of Furin (Homo sapiens) (P09958 whole entry, looked up): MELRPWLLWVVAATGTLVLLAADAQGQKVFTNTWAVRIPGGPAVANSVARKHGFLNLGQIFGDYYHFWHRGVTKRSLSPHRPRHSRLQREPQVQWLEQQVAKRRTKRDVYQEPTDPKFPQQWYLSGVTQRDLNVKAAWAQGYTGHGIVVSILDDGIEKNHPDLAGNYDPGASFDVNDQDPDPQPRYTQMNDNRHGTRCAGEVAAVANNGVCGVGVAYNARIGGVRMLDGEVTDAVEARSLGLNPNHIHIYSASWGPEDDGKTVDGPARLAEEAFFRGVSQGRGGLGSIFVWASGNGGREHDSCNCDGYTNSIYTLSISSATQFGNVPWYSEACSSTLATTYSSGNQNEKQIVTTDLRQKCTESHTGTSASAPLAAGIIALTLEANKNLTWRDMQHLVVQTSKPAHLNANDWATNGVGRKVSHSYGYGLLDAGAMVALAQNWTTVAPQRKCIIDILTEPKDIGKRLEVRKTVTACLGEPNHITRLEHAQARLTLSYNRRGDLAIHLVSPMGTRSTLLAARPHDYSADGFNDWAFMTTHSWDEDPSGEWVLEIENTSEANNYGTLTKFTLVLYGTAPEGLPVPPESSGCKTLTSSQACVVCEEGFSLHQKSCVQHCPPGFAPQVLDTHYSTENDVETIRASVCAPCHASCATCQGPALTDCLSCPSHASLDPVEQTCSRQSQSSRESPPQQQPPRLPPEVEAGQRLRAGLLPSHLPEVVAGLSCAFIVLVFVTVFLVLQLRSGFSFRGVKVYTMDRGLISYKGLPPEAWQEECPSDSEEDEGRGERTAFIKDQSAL
# In short: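 Counterscreen measures cleavage of 2 microM BOC-RVRR-AMC, below its ~15 microM Km, by 5 nM full-length human furin at pH 7.0 after a 15-min compound preincubation. Inhibition derives from the 15-min fluorescence increase at 37C.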
# [2] = Vero cells viability qHTS for Zika virus inhibitors (AID 1347167)
# In short: (§1)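 To flag cytotoxic protease inhibitors, viability is measured by ATP-dependent luminescence (CellTiter Glo) after cells attached overnight receive compound for 24 to 48 hours in DMEM with 4% FBS.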
# [3] = HepG2 cells viability qHTS for Zika virus inhibitors (AID 1347168); also: potency is read from the fitted curve at half-maximal effect
# In short: as §1
# [4] = Tertiary RLuc qRT-PCR qHTS assay for Zika virus inhibitors (AID 1347169); also: nearly all actives have a fitted effect of over 55% in size; also: potency is read from the fitted curve at half-maximal effect; as to activity change, negative = inhibition: top concentration of the series differs between compounds
# In short: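 Orthogonal cell-based infection assay using recombinant ZIKV-RLuc (Cambodian) in Vero cells; compound added prior to virus at MOI 1-2. Incubation lasts 48-72 hrs at 37 degrees C before live-cell Renilla substrate is added and luminescence measured.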
# [5] = system: Zika virus NS2B-NS3 protease; assay: Primary screen GU AMC qHTS for Zika virus inhibitors (AID 1347154); also: nearly all actives have a fitted effect of over 70% in size
# In short: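 Unlinked Zika NS2B hydrophilic domain/NS3 protease domain noncovalent complex (25 nM final) in 10 mM Tris-HCl pH 8.0, 0.01% Tween 20, with AMC peptide substrate. Fluorescence (ex 340, em 450 nm) change over 15 min, room temperature; percent inhibition fitted to 4-parameter Hill equation.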
# [6] = qHTS Assay for Lipid Storage Modulators (AID 1519; calls by dose curve); conditions: Drosophila S3 cells, BODIPY lipid droplet/cell ratio, laser cytometry, cells loaded with oleic acid; for activity change, negative = inhibition: at 57.5 µM (top of the series)
# In short: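 Cells seeded at 5,000 per well were treated with compounds over a concentration series and loaded with oleic acid (400 uM, as added). Lipid droplet fluorescence (488 nm excitation, 500-530 nm channel) was read by laser-scanning cytometry and normalized to 20 uM Triacsin C.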
# [7] = Primary qHTS for small molecule stabilizers of the endoplasmic reticulum resident proteome: Secreted ER Calcium Modulated Protein (SERCaMP) assay (AID 1508630); also: potency is read from the fitted curve at half-maximal effect
# In short: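 The SH-SY5Y reporter protocol was run at 3 concentrations up to 38.3 uM (primary) or 11 concentrations (follow-up): 16 h compound, 100 nM thapsigargin for 4 h, then extracellular luciferase luminescence.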
# [8] = Counterscreen qHTS for small molecule stabilizers of the endoplasmic reticulum resident proteome: GLuc-NoTag assay (AID 1508627); also: potency is read from the fitted curve at half-maximal effect
# In short: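 Secreted GLuc lacking the SERCaMP modification is measured in SH-SY5Y cells exposed to compound for 19 h and then to thapsigargin (100 nM, 4 h) to deplete ER calcium; hits retested at 11 concentrations, up to 76.6 uM.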
# [9] = Confirmatory qHTS for small molecule stabilizers of the endoplasmic reticulum resident proteome: Secreted ER Calcium Modulated Protein (SERCaMP) assay (AID 1508628); also: nearly all actives have a fitted effect of over 40% in size; also: potency is read from the fitted curve at half-maximal effect
# In short: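 GLuc-SERCaMP-expressing SH-SY5Y cells, pretreated 16 h with compound, are challenged with thapsigargin to empty ER calcium stores; after 4 h, coelenterazine is added directly to the medium and luminescence is imaged.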
# [10] = Cell Viability qHTS for small molecule stabilizers of the endoplasmic reticulum resident proteome (AID 1508629); conditions: cell viability counter-screen, 100 nM thapsigargin for final 4 h;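 also: human SH-SY5Y neuroblastoma cells carrying the GLuc-SERCaMP reporter; compound exposure about 46 h in total before the viability read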
# [11] = molecular target: Cytochrome P450 1A2 (Homo sapiens) (UniProt P05177); assay: p450-cyp1a2 (AID 410; calls by dose curve; also: potency is read from the fitted curve at half-maximal effect)
# Sequence of Cytochrome P450 1A2 (Homo sapiens) (P05177 whole entry, looked up): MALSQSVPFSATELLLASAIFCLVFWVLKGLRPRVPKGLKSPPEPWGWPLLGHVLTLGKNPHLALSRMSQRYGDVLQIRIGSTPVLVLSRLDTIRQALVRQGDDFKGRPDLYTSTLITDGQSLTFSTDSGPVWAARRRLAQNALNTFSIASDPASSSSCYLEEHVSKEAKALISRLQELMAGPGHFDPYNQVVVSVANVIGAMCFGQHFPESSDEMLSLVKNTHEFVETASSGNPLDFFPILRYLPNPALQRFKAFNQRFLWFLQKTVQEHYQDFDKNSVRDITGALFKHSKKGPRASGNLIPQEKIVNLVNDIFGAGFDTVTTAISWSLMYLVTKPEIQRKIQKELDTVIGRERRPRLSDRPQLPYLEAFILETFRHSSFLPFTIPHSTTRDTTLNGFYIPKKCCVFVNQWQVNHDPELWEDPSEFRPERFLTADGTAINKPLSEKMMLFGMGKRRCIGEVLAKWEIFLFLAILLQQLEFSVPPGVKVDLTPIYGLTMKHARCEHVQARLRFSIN
# In short: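 20nM CYP1A2, 100uM Luciferin-ME (=Km), 100mM KPO4; cpd 10 min RT; +NADPH regen, 60 min RT; stop/detect 20 min; luminescence. Normalized to furafylline 57 uM = full inhibition.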
# [12] = molecular target: Glucocorticoid receptor (Homo sapiens) (UniProt P04150); assay: GR-GFP Redistribution (AID 450;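 active = compounds whose dose series gives a full or clear partial fitted curve of increased nuclear translocation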; also: potency is read from the fitted curve at half-maximal effect); conditions: U2OS GR-GFP nuclear translocation, laser cytometry, 2 h
# Sequence of Glucocorticoid receptor (Homo sapiens) (P04150 whole entry, looked up, the tested form may be a part): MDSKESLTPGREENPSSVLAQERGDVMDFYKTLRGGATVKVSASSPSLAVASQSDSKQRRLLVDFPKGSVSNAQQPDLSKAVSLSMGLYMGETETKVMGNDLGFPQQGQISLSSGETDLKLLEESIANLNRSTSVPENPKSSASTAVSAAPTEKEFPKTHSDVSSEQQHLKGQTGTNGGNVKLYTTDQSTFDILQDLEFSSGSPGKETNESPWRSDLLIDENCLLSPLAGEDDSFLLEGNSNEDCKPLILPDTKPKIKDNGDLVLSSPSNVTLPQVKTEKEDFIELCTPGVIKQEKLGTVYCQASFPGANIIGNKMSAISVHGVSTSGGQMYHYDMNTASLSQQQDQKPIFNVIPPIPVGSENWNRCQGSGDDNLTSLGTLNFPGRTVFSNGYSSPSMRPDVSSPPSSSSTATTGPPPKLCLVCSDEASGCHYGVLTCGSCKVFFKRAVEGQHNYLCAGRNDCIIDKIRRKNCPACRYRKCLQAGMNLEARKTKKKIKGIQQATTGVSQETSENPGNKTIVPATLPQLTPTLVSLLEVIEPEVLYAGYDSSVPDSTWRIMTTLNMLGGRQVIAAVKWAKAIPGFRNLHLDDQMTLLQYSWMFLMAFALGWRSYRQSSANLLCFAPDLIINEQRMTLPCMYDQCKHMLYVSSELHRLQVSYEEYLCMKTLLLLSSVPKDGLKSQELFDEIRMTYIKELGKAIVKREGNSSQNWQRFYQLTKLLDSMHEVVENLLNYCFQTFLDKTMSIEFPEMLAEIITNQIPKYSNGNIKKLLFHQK
# [13] = molecular target: Glucocorticoid receptor (Homo sapiens) (UniProt P04150); assay: GR-EFC Redistribution (AID 451; calls by dose curve; also: potency is read from the fitted curve at half-maximal effect); conditions: CHO-K1 GR-EFC translocation, beta-gal luminescence, 2 h
# In short: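 CHO-K1 cells stably expressing nuclear-localized β-gal enzyme acceptor and GR fused C-terminally to the enzyme donor fragment; ligand-driven nuclear translocation restores β-gal by complementation. Compounds titrated up to 46 uM final, 2 h at 37 °C; luminescence read.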
# [14] = molecular target: Mitogen-activated protein kinase 10 (Mus musculus) (UniProt Q61831); assay: JNK3 AlphaScreen Assay (AID 530; active = well fitted curve in either direction with a large enough effect, not every such curve was filed as active;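 also: kinase came from lysate of stimulated human HepG2 cells; signal reports phosphorylation of biotinylated GST-cJun 1-79 at Ser73 with 10 µM ATP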)
# In short: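 Biotinylated GST-cJun(1-79) served as substrate for JNK3 in HepG2 lysates stimulated with IL-1beta and TNF-alpha. ATP was 10 uM final, pH 7.6. Ser73 phosphorylation was quantified by AlphaScreen (680 nm excitation).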
# [15] = molecular target: 3',5'-cyclic-AMP phosphodiesterase 4B (Homo sapiens) (UniProt Q07343); assay: qHTS Assay for Inhibitors of PDE-IV (AID 607; active = well fitted activation curve with a large enough effect in the main read-out, with a control signal flat, not every such curve was filed as active)
# Sequence of 3',5'-cyclic-AMP phosphodiesterase 4B (Homo sapiens) (Q07343 whole entry, looked up): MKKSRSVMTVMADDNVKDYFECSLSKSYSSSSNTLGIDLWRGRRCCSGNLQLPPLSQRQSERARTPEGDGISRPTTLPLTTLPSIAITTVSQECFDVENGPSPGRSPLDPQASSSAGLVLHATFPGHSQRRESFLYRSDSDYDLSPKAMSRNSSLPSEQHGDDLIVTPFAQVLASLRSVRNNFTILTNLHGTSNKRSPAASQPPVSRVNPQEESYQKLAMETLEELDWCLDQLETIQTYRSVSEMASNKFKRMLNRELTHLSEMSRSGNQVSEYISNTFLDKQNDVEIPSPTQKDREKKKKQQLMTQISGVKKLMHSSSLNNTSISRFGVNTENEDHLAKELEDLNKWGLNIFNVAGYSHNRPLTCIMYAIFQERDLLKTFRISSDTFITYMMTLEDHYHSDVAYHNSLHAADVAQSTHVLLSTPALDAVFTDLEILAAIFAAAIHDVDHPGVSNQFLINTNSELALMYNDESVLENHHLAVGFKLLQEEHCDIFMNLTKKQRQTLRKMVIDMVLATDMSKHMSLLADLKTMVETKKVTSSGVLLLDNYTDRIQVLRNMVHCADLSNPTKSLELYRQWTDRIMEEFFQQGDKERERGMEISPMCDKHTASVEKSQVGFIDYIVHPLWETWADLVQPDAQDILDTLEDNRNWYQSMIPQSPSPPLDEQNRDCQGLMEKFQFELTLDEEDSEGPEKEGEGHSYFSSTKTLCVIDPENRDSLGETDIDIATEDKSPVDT
# In short: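 Cell-based read-out of cAMP via a modified cyclic nucleotide-gated channel and membrane potential dye (535/590 nm) in HEK293 cells expressing PDE4 endogenously. Compounds tested up to 22.9 uM final; 100 uM RO 20-1724 reference.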
# [16] = molecular target: DNA dC->dU-editing enzyme APOBEC-3G (Homo sapiens) (UniProt Q9HC16); assay: qHTS for inhibitors of Vif-A3G interactions: Validation (AID 588379)
# Sequence of DNA dC->dU-editing enzyme APOBEC-3G (Homo sapiens) (Q9HC16 whole entry, looked up): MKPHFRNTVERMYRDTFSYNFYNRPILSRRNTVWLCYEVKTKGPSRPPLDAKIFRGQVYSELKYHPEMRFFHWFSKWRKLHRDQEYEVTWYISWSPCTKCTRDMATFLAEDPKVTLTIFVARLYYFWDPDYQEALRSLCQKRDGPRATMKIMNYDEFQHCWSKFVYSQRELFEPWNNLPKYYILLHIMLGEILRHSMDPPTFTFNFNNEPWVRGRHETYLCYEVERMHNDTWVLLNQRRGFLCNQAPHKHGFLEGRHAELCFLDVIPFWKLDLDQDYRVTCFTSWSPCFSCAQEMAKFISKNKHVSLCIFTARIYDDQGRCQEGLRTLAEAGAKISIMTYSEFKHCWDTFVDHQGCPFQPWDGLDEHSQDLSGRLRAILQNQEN
# In short: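 Yellow fluorescence (Ex 488, Em 500-530) of Vif-coexpressing HeLa A3G-eYFP cells, scanned by Acumen cytometer, reports blocked A3G degradation. Cells plated at 700/well overnight at 37 deg C before compound addition, then a further overnight compound incubation at 37 deg C.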
# [17] = molecular target: Nucleoprotein (Lymphocytic choriomeningitis virus (strain Armstrong)) (UniProt P09992); assay: qHTS for Inhibitors of the Functional Ribonucleoprotein Complex (vRNP) of Lymphocytic Choriomeningitis Arenaviruses (LCMV): LCMV Primary Screen - GLuc reporter signal (AID 1347086; calls by dose curve; also: nearly all actives have a fitted effect of over 70% in size)
# Sequence of Nucleoprotein (Lymphocytic choriomeningitis virus (strain Armstrong)) (P09992 whole entry, looked up): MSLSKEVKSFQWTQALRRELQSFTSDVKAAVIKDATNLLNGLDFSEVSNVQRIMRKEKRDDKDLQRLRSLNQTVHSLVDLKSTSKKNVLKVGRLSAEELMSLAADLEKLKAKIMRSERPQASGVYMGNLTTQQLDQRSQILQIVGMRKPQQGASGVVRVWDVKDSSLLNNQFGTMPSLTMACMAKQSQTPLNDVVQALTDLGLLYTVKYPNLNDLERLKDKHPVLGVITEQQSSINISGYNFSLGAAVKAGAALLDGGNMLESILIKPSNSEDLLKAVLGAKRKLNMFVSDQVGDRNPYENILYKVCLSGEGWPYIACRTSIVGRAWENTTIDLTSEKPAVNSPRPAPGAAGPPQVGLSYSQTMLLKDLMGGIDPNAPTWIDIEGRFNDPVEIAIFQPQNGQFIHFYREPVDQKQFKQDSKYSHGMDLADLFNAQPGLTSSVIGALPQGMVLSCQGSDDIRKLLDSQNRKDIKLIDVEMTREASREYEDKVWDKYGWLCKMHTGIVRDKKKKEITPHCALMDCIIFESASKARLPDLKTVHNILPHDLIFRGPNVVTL
# [18] = molecular target: Voltage-gated inwardly rectifying potassium channel KCNH2 (Homo sapiens) (UniProt Q12809); assay: qHTS Assay for Small Molecule Inhibitors of the Human hERG Channel Activity (AID 588834);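 also: U2OS cells transduced with hERG by BacMam; top concentration of the series differs between compounds; lower thallium flux fluorescence means stronger hERG block; nearly all actives have a fitted effect of over 50% in size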
# In short: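 Cells were infected with hERG-BacMam virus for 4 hrs at room temperature, grown overnight, then seeded at 2000/well. After dye loading and roughly 10 min compound treatment, thallium influx was triggered and fluorescence recorded.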
# [19] = measured here: cell count channel max response
# [20] = measured here: lipid channel max response
molecule,measurement,setting,value
CO[C@H]1[C@@H](O)CC(OC2[C@@H](O)CC(OC3[C@@H](O)C[C@H](OC4CC[C@@]5(C)C(CCC6C5CC(O)[C@]5(C)[C@H](C7=CC(=O)OC7)CCC65O)C4)O[C@@H]3C)O[C@@H]2C)O[C@@H]1C (stereo partly specified),Potency,[1],inactive
same,Potency,Furin (Homo sapiens),inactive
same,Potency,[2],inactive
same,Potency,[3],inactive
same,Potency,[4],0.24 µM (active)
Oc1ccc2c3c1O[C@H]1c4c(c5ccccc5n4Cc4ccccc4)C[C@@]4(O)C(C2)N(CC2CC2)CC[C@]314,Potency,[5],inactive
CCc1cccc(CC)c1NC1=NCCN1,Potency,[5],inactive
CC1CCC2C(C)C(=O)OC3O[C@]4(C)CCC1[C@@]32OO4 (stereo partly specified),Potency,[5],inactive
CC1O[C@@H](O[C@@H]2C(O)C[C@H](O[C@@H]3C(O)C[C@@H](OC4CC[C@@]5(C)C6CC[C@]7(C)C(C8=CC(=O)OC8)CC[C@@]7(O)C6CC[C@@H]5C4)OC3C)OC2C)CC(O)[C@H]1O (stereo partly specified),"activity change, negative = inhibition",[6],3.23% (inactive)
same,max response,[6]; [19],20.2%
same,max response,[6]; [20],25.7%
same,Potency,Furin (Homo sapiens),inactive
same,Potency,[2],inactive
same,Potency,[4],0.208 µM (active)
COc1cccc2c1C13CC[N+]4(CC5CC5)CO[C@]1(CCC(=O)C3)C4C2,Potency,[5],inactive
H-YPFVEPI-OH,"activity change, negative = inhibition",[5],-10.5% [at 6.83 µM] (inactive)
CC(C)OC(=O)Nc1ccccc1,Potency,Furin (Homo sapiens),inactive
same,Potency,[2],inactive
same,Potency,[3],inactive
same,Potency,[4],inactive
Cc1ccc2c(c1)C1(CCN(CCc3nc(-c4ccccc4)oc3C)CC1)OC(=O)N2,Potency,[5],inactive
C[C@@H]1O[C@@H](O[C@H]2C[C@@H](O)[C@]3(CO)C4C(CC[C@]3(O)C2)[C@@]2(O)CC[C@H](C3=CC(=O)OC3)[C@@]2(C)C[C@H]4O)[C@H](O)[C@H](O)[C@H]1O (stereo partly specified),Potency,Furin (Homo sapiens),inactive
same,Potency,[5],inactive
same,Potency,[2],inactive
same,Potency,[4],0.234 µM (active)
same,Potency,[7],inactive
CN1CC[C@@]23CCCCC2C1Cc1ccc(O)cc13 (stereo partly specified),Potency,Furin (Homo sapiens),inactive
same,Potency,[2],inactive
same,Potency,[3],inactive
same,Potency,[4],inactive
same,Potency,[8],inactive
same,Potency,[9],3.98 µM (active)
same,max response,[10],30% (inactive)
same,Potency,[7],35.5 µM (active)
Ic1cncc(OC[C@@H]2CCN2)c1,Potency,[11],0.398 µM (active)
same,Potency,[12],> 46 µM (inactive)
same,Potency,[13],> 46 µM (inactive)
same,outcome,[14],inactive
same,Potency,[15],inactive
same,Potency,[16],inactive
same,Potency,Furin (Homo sapiens),inactive
same,Potency,[2],inactive
same,Potency,[3],inactive
same,Potency,[4],inactive
same,Potency,[7],inactive
CCCCCOc1c(OC)ccc2cc(C(=O)NCc3ccc4c(c3)OCO4)c(=O)[nH]c12,Potency,[5],inactive
CC(C)=CCCC1(C)C=Cc2c(O)c3c(c(CC=C(C)C)c2O1)OC12C(=CC4CC1C(C)(C)OC2(C/C=C(/C)C(=O)O)C4O)C3=O (stereo unspecified),Potency,[1],35.5 µM (active)
same,Potency,Furin (Homo sapiens),inactive
same,Potency,[2],inactive
same,Potency,[3],18.6 µM (active)
same,Potency,[4],5.87 µM (active)
C/C=C/CC(C)C(O)C1C(=O)NC(CC)C(=O)N(C)CC(=O)N(C)C(CC(C)C)C(=O)NC(C(C)C)C(=O)N(C)C(CC(C)C)C(=O)NC(C)C(=O)NC(C)C(=O)N(C)C(CC(C)C)C(=O)N(C)C(CC(C)C)C(=O)N(C)C(C(C)C)C(=O)N1C (stereo unspecified),Potency,[17],inactive
C=CCN1CCC2(C)c3cc(O)ccc3CC1[C@@H]2C (stereo partly specified),Potency,[5],inactive
CC1OC(O[C@H]2C[C@@H](O)[C@]3(CO)[C@H]4[C@H](O)C[C@]5(C)[C@@H](C6=CC(=O)OC6)CC[C@]5(O)[C@@H]4CC[C@]3(O)C2)C(O)C(O)C1O (stereo partly specified),Potency,Furin (Homo sapiens),inactive
same,Potency,[2],inactive
same,Potency,[4],0.147 µM (active)
Cl.Cl.Cl.Cl.Cl.Cl.N.N.N.N.NNNNN.NNNNN.O.O.[Ru].[Ru].[Ru],Potency,[12],> 46 µM (inactive)
same,Potency,[13],> 46 µM (inactive)
same,outcome,[14],inactive
same,Potency,[15],inactive
same,"activity change, negative = inhibition",[6],-5.89% (inactive)
same,max response,[6]; [19],-27.5%
same,max response,[6]; [20],-31.1%
same,Potency,[1],50.1 µM (active)
same,Potency,[16],inactive
same,Potency,[5],inactive
same,Potency,[8],12.6 µM (active)
same,Potency,[9],15.8 µM (active)
same,max response,[10],7.14% (inactive)
CCOc1cncc(/C=C/CCNC)c1,Potency,[5],inactive
Cc1c(C(=O)c2cccc3ccccc23)c2cccc3c2n1[C@@H](CN1CCOCC1)CO3,Potency,[5],inactive
CC(N)(COP(=O)(O)Oc1ccccc1)C(=O)O (stereo unspecified),Potency,[5],inactive
COc1ccc2[nH]cc(CCN(C)C)c2c1,Potency,[11],15.8 µM (active)
same,Potency,[12],> 46 µM (inactive) and > 20.6 µM (inactive)
same,Potency,[13],> 46 µM (inactive)
same,outcome,[14],inactive
same,Potency,[15],inactive
same,Potency,[18],inactive
same,Potency,[5],inactive
CN1C2CCC1CC(OC(c1ccc(F)cc1)c1ccc(F)cc1)C2 (stereo unspecified),Potency,[5],inactive
same,Potency,[8],22.4 µM (active)
c1ccc2sc(C3(N4CCCC4)CCCCC3)cc2c1,Potency,[5],inactive
same,Potency,[8],inactive
same,Potency,[9],39.8 µM (active)
CC(C)C[C@H](NC(=O)[C@H](Cc1ccccc1)NC(=O)CNC(=O)[C@H](C)NC(=O)[C@@H](N)Cc1ccc(O)cc1)C(=O)O,"activity change, negative = inhibition",[5],14.3% [at 6.83 µM] (inactive)
same,"activity change, negative = inhibition",[8],12% [at 9.46 µM] (inactive)
same,"activity change, negative = decrease",[9],16.6% [at 9.4 µM] (inactive)
same,max response,[10],9.07% (inactive)
N[C@H](CCCCCP(=O)(O)O)C(=O)O,Potency,[11],inactive
same,Potency,[12],> 46 µM (inactive)
same,outcome,[14],inactive
same,Potency,[15],inactive
same,"activity change, negative = inhibition",[6],-3.15% (inactive)
same,max response,[6]; [19],-11.8%
same,max response,[6]; [20],-15.1%
same,Potency,[1],inactive
same,Potency,[16],inactive
same,Potency,[18],inactive
same,Potency,[5],inactive
same,Potency,[7],inactive
CC(C(=O)OC1CC2CCC(C1)N2C)c1ccc(Br)cc1 (stereo unspecified),Potency,[5],inactive
